Experimental findings from PubChem BioAssay (NCATS) are described below.

The nature of assay [1]: Quantitative High-Throughput drug screen in 47 multiple myeloma cell lines against the NCATS MIPE library collection: KMS28BM_JCRB cell viability assay (AID 1919874). Also: nearly all actives have a fitted effect of over 35% in size. Also: potency is read from the fitted curve at half-maximal effect. Summed up: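 Viability after 48 h drug exposure was measured as ATP-dependent luminescence. Cells, 500 per well, sat at 37 °C under 5% CO2; DMSO wells set 100%, media-only wells 0%.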
Assay [2] is described as follows: qHTS for identification of novel therapeutic agents for treatment of microphthalmiaassociated transcription factor (MiT) renal cell carcinoma (RCC) (AID 1963991; calls by dose curve; also: potency is read from the fitted curve at half-maximal effect). To be noted: CellTiter-Glo, 48 h; for Potency: active = Z-AUC below -0.8 in all three lines; for z-score: stronger effect = lower value. Put shortly: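 Viability of three TFE3-fusion renal carcinoma lines measured by CellTiter-Glo after 48 h treatment with each of 1912 compounds at 11 concentrations. Responses scaled between DMSO (100%) and empty wells (0%) before curve fitting.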

Assay [3] can be described thus: qHTS profiling for inhibitors of Plasmodium falciparum proliferation (AID 504749).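 Also: 0% = DMSO vehicle and full inhibition = artemisinin control; nearly all actives have a fitted effect of over 60% in size.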 To be noted: P. falciparum in erythrocytes, SYBR Green DNA, 72 h, at 28.7 µM (top of the series). Summed up:
(§1)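 Readout was DNA-dye fluorescence from lysed cultures, ex 485/em 535 nm. Parasitized red cells had grown 72 h with compound; data scaled between 0.29 uM artemisinin and DMSO wells and corrected using vehicle-only plates.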

The next assay deals with 3D7. The assay is described as above. To be noted: P. falciparum in erythrocytes, SYBR Green DNA, 72 h; series mostly up to 28.7 µM. Summed up:
as §1

The subject of a further assay is 7G8. The assay is described as above. To be noted: P. falciparum in erythrocytes, SYBR Green DNA, 72 h; series mostly up to 28.7 µM. Summed up: as §1
In a further assay the test system is AA1029. Described as above. To be noted: P. falciparum in erythrocytes, SYBR Green DNA, 72 h; series mostly up to 28.7 µM. Put shortly: as §1
The subject of another assay is AS120. Described as above. To be noted: P. falciparum in erythrocytes, SYBR Green DNA, 72 h; series mostly up to 28.7 µM. Summed up:
as §1

In a further assay the test system is ATS189. Described as above. To be noted: P. falciparum in erythrocytes, SYBR Green DNA, 72 h; series mostly up to 28.7 µM. Put shortly:
as §1

Setting [4] is: TFE3-RCC UOK109 viability, measured here: UOK109 Z-AUC.
The mark [5] stands for this setting: TFE3-RCC viability, measured here: UOK124 Z-AUC.
Where [6] appears, read: TFE3-RCC viability, measured here: UOK145 Z-AUC.

The structures appear in SMILES notation. Records with an inconclusive call do not appear. Calls of active or inactive are those of the source. Unless noted, calls follow the shape of the dose curve; as a rule, active = well fitted curve in the direction sought with a large enough effect; inconclusive = small, poorly fitted or top-dose-only effect, or another doubt; inactive = no such curve, though single readings can be large; an effect the other way counts as inactive or inconclusive.

Take `Cc1[nH]c(C=C2C(=O)Nc3ccccc32)c(C)c1CCC(=O)O`: the Potency in assay [1] is 14800 nM (active); in assay [2] (TFE3-RCC UOK109 viability), 833 nM (active). Moreover, the z-score was -1.41 in assay [2] (setting [4]), -0.97 in assay [2] (setting [5]) and -1.35 in assay [2] (setting [6]).

`Cc1onc(-c2ccccc2)c1C(=O)N[C@@H]1C(=O)N2[C@@H](C(=O)O)C(C)(C)S[C@@H]12`: in assay [1], the Potency entry was “inactive”. Besides, the values for the z-score in assay [2] (setting [4]), in assay [2] (setting [5]) and in assay [2] (setting [6]) were 2.05, 0.727 and 1.83, respectively.

On to `CN[C@@H]1C[C@H]2O[C@@](C)([C@H]1OC)n1c3ccccc3c3c4c(c5c6ccccc6n2c5c31)C(=O)N[C@H]4O`, for which the Potency in assay [1] was 469 nM (active); in assay [2] (TFE3-RCC UOK109 viability), 1480 nM (active). The values for the z-score in assay [2] (setting [4]), in assay [2] (setting [5]) and in assay [2] (setting [6]) were -1.4, -2.32 and -1.88, respectively.

Turning to `O=C(NNC(=O)c1ccc(CNS(=O)(=O)c2ccc(F)c(Cl)c2)cc1)c1ccccc1`, the Potency entry in assay [1] is “inactive”. Besides, the z-score amounted to 0.375 in assay [2] (setting [4]), 0.329 in assay [2] (setting [5]) and 0.518 in assay [2] (setting [6]).

For the molecule `N[C@H]1CN(c2c(F)cc3c(=O)c(C(=O)O)cn(C4C[C@@H]4F)c3c2Cl)CC12CC2` (some centres not stated), the Potency result in assay [1] was “inactive”. Besides, the z-score was 0.717 in assay [2] (setting [4]), 1.4 in assay [2] (setting [5]) and -0.145 in assay [2] (setting [6]).

In the case of `CC(C)(O)[C@H]1CC[C@@](C)([C@H]2[C@@H](O)C[C@@]3(C)[C@@H]4C[C@H](O[C@@H]5O[C@H](CO)[C@@H](O)[C@H](O)[C@@H]5O)[C@H]5C(C)(C)[C@@H](O[C@@H]6OC[C@@H](O)[C@H](O)[C@@H]6O)CC[C@@]56C[C@@]46CC[C@]23C)O1`, the Potency result in assay [1] was “inactive”. Further, the z-score in assay [2] (setting [4]) was found to be 0.913; in assay [2] (setting [5]), 0.41; in assay [2] (setting [6]), 0.699.

For the molecule `C=C1C[C@@]2(O)O[C@@]3(C[C@H]2C(C)C)[C@H](C)CC[C@H]13`, the Potency result in assay [1] is “inactive”. For the same molecule, the z-score in assay [2] (setting [4]) is 0.729; in assay [2] (setting [5]), 0.339; in assay [2] (setting [6]), 0.0529.

Turning to `Cc1ccc([N+](=O)[O-])cc1S(=O)(=O)N(C)N=Cc1cnc2ccc(Br)cn12`, the Potency in assay [1] and in assay [2] (TFE3-RCC UOK109 viability) was 23.5 nM (active) throughout. Further, the figures for the z-score in assay [2] (setting [4]), in assay [2] (setting [5]) and in assay [2] (setting [6]) were -2.11, -3.04 and -2.3, respectively.

As for `COc1cc(C)c(C=CC(C)=CC=CC(C)=CC(=O)O)c(C)c1C`, the Potency entry in assay [1] was “inactive”. In addition, the z-score in assay [2] (setting [4]) is 0.993; in assay [2] (setting [5]), 0.342; in assay [2] (setting [6]) it was 1.02.

As to `C=C1CCC2[C@](C)(CO)C(O)CC[C@]2(C)C1CC=C1C(=O)OCC1O` (some centres not stated), the Potency result in assay [1] was “inactive”. Moreover, the z-score in assay [2] (setting [4]) was 0.432; in assay [2] (setting [5]), -0.457; in assay [2] (setting [6]), 1.09.

As for `CC(=O)C1=C(O)C=C2Oc3c(C(C)=O)c(O)c(C)c(O)c3C2(C)C1=O` (configuration not stated), in assay [1], the Potency result is “inactive”. In addition, the z-score is 0.861 in assay [2] (setting [4]), 0.834 in assay [2] (setting [5]) and -0.166 in assay [2] (setting [6]).

Turning to `CC(=O)OCC(=O)[C@@]1(O)CC[C@H]2[C@@H]3CCC4=CC(=O)CC[C@]4(C)[C@@H]3C(=O)C[C@@]21C`, in assay [1], the Potency result is “inactive”. Moreover, the z-score was -0.147 in assay [2] (setting [4]), 0.413 in assay [2] (setting [5]) and 0.581 in assay [2] (setting [6]).

Consider `COc1cccc2c1C(=O)c1c(O)c3c(c(O)c1C2=O)C[C@@](O)(C(C)=O)C[C@H]3O[C@H]1C[C@H](N)[C@H](O)[C@H](C)O1`, for which the Potency was 29.6 nM (active) in assay [1] and 296 nM (active) in assay [2] (TFE3-RCC UOK109 viability). For the same molecule, the values for the z-score in assay [2] (setting [4]), in assay [2] (setting [5]) and in assay [2] (setting [6]) were -1.65, -2.33 and -1.35, respectively.

`CC1(C)[C@H](O[C@H]2O[C@H](C(=O)O)[C@@H](O)[C@H](O)[C@H]2O[C@@H]2O[C@H](C(=O)O)[C@@H](O)[C@H](O)[C@H]2O)CC[C@@]2(C)[C@H]1CC[C@]1(C)[C@H]2C(=O)C=C2[C@H]3C[C@@](C)(C(=O)O)CC[C@]3(C)CC[C@]21C`: in assay [1], the Potency entry was “inactive”. For the same molecule, the z-score in assay [2] (setting [4]) came to 0.831; in assay [2] (setting [5]) it was 0.728; in assay [2] (setting [6]), 0.774.

Regarding `CC(=O)N[C@@H]1[C@H](O[C@@H]2c3ccc(c(Cl)c3)Oc3cc4cc(c3O[C@H]3O[C@H](CO)[C@@H](O)[C@H](O)[C@H]3NC(=O)CCCCCCCC(C)C)Oc3ccc(cc3Cl)C[C@H]3NC(=O)[C@H](N)c5ccc(O)c(c5)Oc5cc(O)cc(c5)[C@H](NC3=O)C(=O)N[C@H]4C(=O)N[C@H]3C(=O)N[C@@H]2C(=O)N[C@@H](C(=O)O)c2cc(O)cc(O[C@H]4O[C@H](CO)[C@@H](O)[C@H](O)[C@H]4O)c2-c2cc3ccc2O)O[C@H](CO)[C@@H](O)[C@@H]1O`, the Potency result in assay [1] was “inactive”. Besides, the z-score in assay [2] (setting [4]) turned out to be 0.106; in assay [2] (setting [5]), 0.36; in assay [2] (setting [6]) it was 0.292.

In the case of `CC(=O)N1CCN(c2ccc(OCc3nn(C)c(C)c3-c3cccc4c(CCCOc5cccc6ccccc56)c(C(=O)O)n(Cc5cccnc5)c34)cc2)CC1`, the results for the Potency in assay [1] and in assay [2] (TFE3-RCC UOK109 viability) were 23.5 nM (active) and 935 nM (active), respectively. Also, the z-score in assay [2] (setting [4]) is -1.06; in assay [2] (setting [5]), -1.35; in assay [2] (setting [6]) it was -1.45.

In the case of `COc1ccc2c(c1OC)C(=O)OC2[C@H]1c2c(cc3c(c2OC)OCO3)CCN1C` (some centres not stated), the Potency in assay [1] is 20.9 nM (active). Moreover, the activity, negative = inhibition in assay [3] (parasite line A) was 5.64% (inactive); in assay [3] (parasite line B), 5.33% (inactive). Also, the Potency entry with 3D7, in the assay with 7G8, with AA1029, with AS120 and in the assay on ATS189 was “inactive” throughout.
